Several values for one entry are separate records, joined by “and”; a condition that tells them apart may be missing. Equal values may be shown once. This is part of a sample that, as a whole, favours compounds with a hit. Of some 83,000 tested, about 20% had one in any assay.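 Results are percent growth after 48 hours of single-concentration exposure. 100 means growth as in untreated cells, lower positive values show inhibition; negative values down to -100 show cell death.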 Activity calls are given as the source filed them. Rule for the calls: active = growth percent below 10; inactive = the rest.
Columns and labels:
Experiment in all cases: NCI-60 one-dose screen, 48 h (100 = growth as untreated, 0 = no growth, -100 = all killed)
Conditions in all cases: 10 µM unless noted
HCT-15 colon = system: HCT-15 colon
HT29 colon = system: HT29 colon
SNB-75 CNS = system: SNB-75 CNS
SNB-19 CNS = system: SNB-19 CNS
U251 CNS = system: U251 CNS
PC-3 prostate = system: PC-3 prostate
SK-MEL-5 melanoma = system: SK-MEL-5 melanoma
UACC-62 melanoma = system: UACC-62 melanoma
LOX IMVI melanoma = system: LOX IMVI melanoma
SK-MEL-28 melanoma = system: SK-MEL-28 melanoma

Measured: growth

CNc1ccc2nc3ccc(=[N+](C)C)cc-3sc2c1
9.87% (active) and 38.1% (inactive): HT29 colon
-31.3% (active) and 27.9% (inactive): SK-MEL-28 melanoma
17.2% (inactive) and 9.61% (active): HCT-15 colon
active: SNB-75 CNS -53.5% | SNB-19 CNS 1.89% and -5.26% | U251 CNS -48.5% and -15.5% | PC-3 prostate 1.57% and 1.01% | SK-MEL-5 melanoma -97% and -61.1% | UACC-62 melanoma 4.52% and -3.38% | LOX IMVI melanoma -57.5% and -44.1%

Cc1ccc(-c2noc(C)n2)cc1
inactive: HCT-15 colon 101% | HT29 colon 98.3% | SNB-75 CNS 85.9% | SNB-19 CNS 105% | PC-3 prostate 97.9% | SK-MEL-5 melanoma 99.7% | UACC-62 melanoma 105% | LOX IMVI melanoma 99.7% | SK-MEL-28 melanoma 110%

COc1cc2nc(N3CCC[C@@H](NC(=O)C4COc5ccccc5O4)C3)nc(N)c2cc1OC (some centres undefined)
inactive: HCT-15 colon 101% and 97.1% | HT29 colon 109% and 97.7% | SNB-75 CNS 83.3% and 90.3% | SNB-19 CNS 107% and 102% | U251 CNS 93.3% and 84.2% | PC-3 prostate 92.9% and 94.2% | SK-MEL-5 melanoma 99.5% and 96.7% | UACC-62 melanoma 103% and 104% | LOX IMVI melanoma 100% and 94.7% | SK-MEL-28 melanoma 102% and 98.7%

Source: PubChem BioAssay (NCI)
